High-throughput results deposited in PubChem BioAssay by National Center for Advancing Translational Sciences (NCATS).
G9a block – blocks human histone lysine methyltransferase G9a | G9a H3K9 monomethylation, AlphaScreen, 2 h | 350,000 compounds, 8.8% hits | Potency, µM (series often up to 102 µM), for the others: at the highest dose activity, negative = inhibition, usual class: inhibitors | Q96KQ7; note: % is set by controls: 0 for no effect and ±100 for the full control effect; nearly all actives have a fitted effect of over 75% in size
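Using a bead-based AlphaScreen, monomethylated H3K9 product from 2 h room-temperature reactions (G9a 20 nM, peptide 500 nM, SAM 20 uM) was detected with 0.5 ug/mL rabbit anti-H3K9me1 antibody.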
L3MBTL1 inh – inhibitors of human L3MBTL1; 230,000 compounds, 0.66% hits; Potency, µM (series often up to 57.1 µM), without a hit: at the top dose activity, negative = inhibition, hits mostly inhibitors; Q9Y468; AlphaScreen L3MBTL1–H3K9me1 peptide binding; note: % is set by controls: 0 for no effect and ±100 for the full control effect; nearly all actives have a fitted effect of over 60% in size
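AlphaScreen proximity signal between nickel-chelate acceptor and streptavidin donor beads (final 10 ug/mL) reports binding of 50 nM L3MBTL1 to 75 nM biotin-H3 K9me1 peptide; complex incubated with compounds 30 min at room temperature; cefsulodin titration as control.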
HP1b binding inh – inhibitors of HP1-beta chromodomain binding to methylated histone tails; AlphaScreen HP1-beta / biotin-H3K9me3 peptide binding; 390,000 compounds, 0.56% hits; Potency, µM (top dose mostly 114 µM), without a hit: at the highest dose activity change, negative = inhibition, most hits filed as inhibitors; AID 540317; note: nearly all actives have a fitted effect of over 70% in size
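Compound inhibition of the preformed complex between 50 nM HP1-beta and 50 nM biotinylated H3K9me3 peptide was read by AlphaScreen. Buffer was PBS pH 7.4 with 0.01% Tween-20. Incubations ran 30 min at room temperature, with 10 ug/mL donor/acceptor beads.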
BAZ2B inh – BAZ2B (human) inhibition. Q9UIF8. AlphaScreen BAZ2B-H3K14Ac peptide displacement. Potency, µM (titrated, usually from 114 µM), inactives show top-dose activity change, negative = inhibition, actives largely listed as inhibitors. 360,000 compounds, 4.4% hits; note: % is set by controls: 0 for no effect and ±100 for the full control effect; nearly all actives have a fitted effect of over 60% in size
Target sequence (Q9UIF8 whole entry, looked up): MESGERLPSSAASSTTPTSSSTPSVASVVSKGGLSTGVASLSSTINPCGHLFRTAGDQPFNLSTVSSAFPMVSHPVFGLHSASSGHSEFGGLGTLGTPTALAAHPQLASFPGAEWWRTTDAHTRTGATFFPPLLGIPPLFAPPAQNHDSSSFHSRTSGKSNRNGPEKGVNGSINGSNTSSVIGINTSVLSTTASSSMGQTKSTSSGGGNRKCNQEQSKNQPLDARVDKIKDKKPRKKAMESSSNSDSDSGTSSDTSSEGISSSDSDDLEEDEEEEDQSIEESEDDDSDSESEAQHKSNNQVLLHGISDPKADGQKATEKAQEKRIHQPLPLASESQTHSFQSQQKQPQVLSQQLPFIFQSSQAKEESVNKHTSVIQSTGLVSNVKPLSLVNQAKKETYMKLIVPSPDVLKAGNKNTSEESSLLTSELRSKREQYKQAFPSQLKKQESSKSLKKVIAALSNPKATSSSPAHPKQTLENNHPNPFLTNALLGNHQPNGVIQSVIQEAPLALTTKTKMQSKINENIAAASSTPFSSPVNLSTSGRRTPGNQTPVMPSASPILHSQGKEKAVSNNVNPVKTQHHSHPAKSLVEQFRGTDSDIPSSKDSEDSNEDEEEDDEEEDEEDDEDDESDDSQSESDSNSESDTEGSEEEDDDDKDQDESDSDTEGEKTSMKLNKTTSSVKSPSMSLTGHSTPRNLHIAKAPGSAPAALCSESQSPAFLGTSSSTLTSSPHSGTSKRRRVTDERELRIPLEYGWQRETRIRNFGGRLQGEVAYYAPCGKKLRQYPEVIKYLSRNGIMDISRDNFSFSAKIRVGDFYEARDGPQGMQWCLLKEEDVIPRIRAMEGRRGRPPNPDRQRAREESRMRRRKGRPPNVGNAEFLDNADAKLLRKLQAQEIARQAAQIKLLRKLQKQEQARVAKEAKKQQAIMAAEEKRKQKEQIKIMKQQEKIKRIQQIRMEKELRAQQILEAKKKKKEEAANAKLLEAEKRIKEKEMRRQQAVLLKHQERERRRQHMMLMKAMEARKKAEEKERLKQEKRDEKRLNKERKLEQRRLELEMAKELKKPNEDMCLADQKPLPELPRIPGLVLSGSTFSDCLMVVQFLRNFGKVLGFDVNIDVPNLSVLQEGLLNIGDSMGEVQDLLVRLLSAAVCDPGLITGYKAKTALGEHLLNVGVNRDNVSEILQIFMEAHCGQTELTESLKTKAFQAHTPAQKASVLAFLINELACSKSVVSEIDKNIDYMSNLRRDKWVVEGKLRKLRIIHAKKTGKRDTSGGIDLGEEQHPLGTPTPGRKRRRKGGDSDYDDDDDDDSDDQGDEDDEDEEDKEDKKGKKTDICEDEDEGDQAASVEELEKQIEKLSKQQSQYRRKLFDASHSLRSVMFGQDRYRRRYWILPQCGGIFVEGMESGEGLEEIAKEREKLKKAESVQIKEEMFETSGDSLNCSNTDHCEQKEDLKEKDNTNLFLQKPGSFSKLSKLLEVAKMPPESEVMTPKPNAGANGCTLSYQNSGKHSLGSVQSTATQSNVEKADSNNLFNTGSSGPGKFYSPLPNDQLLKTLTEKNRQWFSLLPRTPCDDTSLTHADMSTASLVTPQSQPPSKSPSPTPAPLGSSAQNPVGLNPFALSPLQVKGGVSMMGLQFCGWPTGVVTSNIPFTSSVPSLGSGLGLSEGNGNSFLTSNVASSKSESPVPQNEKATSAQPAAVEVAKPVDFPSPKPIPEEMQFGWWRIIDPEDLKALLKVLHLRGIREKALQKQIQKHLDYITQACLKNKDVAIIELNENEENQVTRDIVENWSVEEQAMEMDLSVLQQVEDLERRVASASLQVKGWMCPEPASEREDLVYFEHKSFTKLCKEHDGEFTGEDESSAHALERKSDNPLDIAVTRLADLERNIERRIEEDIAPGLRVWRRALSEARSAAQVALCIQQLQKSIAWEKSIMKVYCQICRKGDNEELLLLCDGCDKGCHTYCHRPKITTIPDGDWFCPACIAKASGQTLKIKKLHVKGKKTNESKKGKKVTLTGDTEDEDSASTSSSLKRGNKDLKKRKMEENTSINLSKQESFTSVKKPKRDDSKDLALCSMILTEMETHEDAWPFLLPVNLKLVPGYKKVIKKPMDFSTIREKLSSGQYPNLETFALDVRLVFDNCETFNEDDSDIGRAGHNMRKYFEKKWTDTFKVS
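AlphaScreen luminescence quantifies BAZ2B engagement of H3K14Ac peptide; the protein and biotinylated peptide are both at 50 nM final, buffer PBS pH 7.4 with 0.01% Tween-20, all steps at room temperature.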
JMJD2A Tudor inh – blocks the human JMJD2A Tudor domain | 390,000 compounds, 4.4% hits | Potency, µM (top dose mostly 114 µM), for the others: at the top dose activity change, negative = inhibition, hits mostly inhibitors | AlphaScreen JMJD2A-Tudor / H3K4me3 peptide binding | O75164; note: % is set by controls: 0 for no effect and ±100 for the full control effect; nearly all actives have a fitted effect of over 50% in size
Sfp PPTase inh – inhibitors of Bacillus subtilis Sfp phosphopantetheinyl transferase; AID 1490; Biochemical Sfp PPTase activity, qHTS; Q9F4F7; Potency, µM, for the others: largest response in the series, negative = inhibition, usual class: inhibitors; 310,000 compounds, 3.5% hits;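 note: the enzyme is Sfp with the accession as filed and its product quenches rhodamine fluorescence; 0% = enzyme reaction without inhibitor and -100% = no enzyme wells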
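Compounds were incubated with enzyme (final 15 nM) for 15 min at room temperature before substrate addition started the reaction. Fluorescence at 525 nm excitation, 598 nm emission was recorded immediately and after 30 minutes.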
* hit, by the source's call; ? = inconclusive; . = not tested or not shown; ! = a repeat was not active; [ ] = remark or other dose. The list is not random: actives were taken first. Their share in the collection is about 12%. Calls come from the whole dose curve; as a rule, active = well fitted curve in the direction sought with a large enough effect; inconclusive = small, poorly fitted or top-dose-only effect, or another doubt; inactive = no such curve, though single readings can be large; an effect the other way counts as inactive or inconclusive. Potency is the fitted concentration of half-maximal effect.

SMILES	G9a block	L3MBTL1 inh	HP1b binding inh	BAZ2B inh	JMJD2A Tudor inh	Sfp PPTase inh
CC(NC(=O)NCCCn1ccnc1)(C(F)(F)F)C(F)(F)F	-13%[59 µM]	5%	27%	-9%	-8%	24%
Clc1ccccc1Nc1nc(-c2cccnc2)cs1	-12%[12.7 µM]	-12%	-16%	56µM*	-25%	?
CCOC(=O)c1cc(C#N)c(=S)[nH]c1C	10µM*	4%	23%	-25%	40µM*	?
CC(=O)Nc1ccc(C(=O)Nc2ccc(S(=O)(=O)N3CCOCC3)cc2)cc1	.	2%	28%	6%	3%	2%
Oc1c(C(c2cccs2)N2CCN(c3ccccc3)CC2)ccc2cccnc12 (stereo not given)	1.3µM*	.	.	40µM*	.	40µM*
CCC(=O)N(CCC(c1ccco1)C(C)C)Cc1ccccc1 (stereo not given)	.	9%	0%	4%	79µM*	45µM*
CC(C)c1nc2n(n1)C1(CCCCC1)[C@@H]1CCCC[C@@H]1N2	-14%[59 µM]	.	56%	-30%	-16%	.
O=C(Nc1ccc(Oc2ccc(NC(=O)c3ccco3)c(NC(=O)c3ccco3)c2)cc1)c1ccco1	-14%[59 µM]	-8%	5µM*	-21%	-23%	26%
Cc1cc(NS(=O)(=O)c2ccc(NC(=O)COc3c(C)ccc(C)c3C)cc2)nc(C)n1	?	.	46%	-9%	-4%	.
Cc1cccc2nc(=S)n(C(=O)c3ccco3)n12	7%[2.33 µM]	.	0%	-30%	-13%	16µM*
O=S(=O)(Cc1ccccc1)N1CCN(Cc2c(F)cccc2Cl)CC1	35µM*	-1%	23%	-2%	0%	.
Cc1noc(C)c1C(=O)N1CCC2(CCCN(C(=O)Nc3cccc(F)c3)C2)CC1	1%[12.7 µM]	.	.	.	.	9%
O=C(CN1CCCCC1)N1CCCc2ccccc21	?	.	?	50µM*	2.5µM*	-11%
Cc1ccc(NC(=O)C2=NNC(=O)CC2)cc1S(=O)(=O)Nc1ccc(SC(F)F)cc1	12%[2.33 µM]	-5%	20%	-1%	-18%	.
Nc1c(C(=O)N/N=C/c2ccccc2Cl)oc2nc(-c3ccccc3)cc(-c3ccco3)c12	20µM*	-17%	30%	-23%	-21%	-14%
COc1ccc(CNC(=O)CSc2nc(SC)ns2)cc1	45µM*	.	22%	-7%	-13%	2%
CN(CCOCCOc1ccc2ccccc2c1)Cc1ccccc1	4%[59 µM]	.	74%	-15%	-18%	1%
COc1ccccc1-n1c(CNC(=O)c2ccc(S(=O)(=O)N3CCOCC3)cc2)n[nH]c1=S	8.9µM*	.	21%	?	20µM*	-22%
BrC(=C\c1ccccc1)/C=N/N1CCN(c2ccccn2)CC1	28µM*	-6%	-4%	79µM*	-28%	-24%
C=C1C(=O)C=C2CN(C(=O)c3ccccc3)[C@@](Cc3ccc(OC)cc3)(C(=O)OC)[C@@H]12	.	.	.	.	.	4µM*
Cc1cccc(/C=C2\CS/C(=C\c3cccc(C)c3)C2=O)c1	?	.	?	50µM*	?	-7%
COc1ccccc1-c1cc(C(=O)Nc2sc3c(c2C#N)CCCC3)no1	3.2µM*	.	?	-10%	-9%	.
CCc1ccc(C(=O)c2cn(CC(=O)Nc3ccc4c(c3)OCO4)c3ccc(CC)cc3c2=O)cc1	?	.	47%	79µM*	-19%	.
O=C(c1ccco1)N1CCN(C(=O)c2cccc3c2C(=O)N(C2CCCCC2)C3)CC1	45µM*	-12%	20%	-21%	-4%	-23%
COc1cc(C2C(C(=O)c3ccc(C)o3)=C(O)C(=O)N2CCN2CCOCC2)ccc1OCCC(C)C (stereo not given)	32µM*	.	16%	-28%	?	-7%
SMILES	G9a block	L3MBTL1 inh	HP1b binding inh	BAZ2B inh	JMJD2A Tudor inh	Sfp PPTase inh
Fc1ccccc1/C=N/n1cc(-c2ccccc2)[nH]c1=S	?	.	12%	-24%	13µM*	89µM*
CCc1ccccc1Nc1nc(N)nc(CSc2nnnn2C)n1	3%	.	35%	?	-7%	19%
Cc1ccsc1/C=N/n1c(-c2ccccc2)n[nH]c1=S	1.8µM*	-6%	11%	3%	28µM*	-14%
CCCC(=O)NCCc1c2n(c3ccc(OC)cc13)CCCc1ccccc1-2	11%[12.7 µM]	.	.	.	.	.
CCn1c(C)c(C)c2cc(C(=O)NCCN3CCCCCC3)ccc21	50µM*	.	-6%	22µM*	45µM*	-25%
COc1ccc(NC(=O)N2CC3(CCN(C(=O)c4c(C)noc4C)CC3)C2)cc1	-3%[12.7 µM]	.	.	.	.	10%
Nc1c(N(CCC2=CCCCC2)C(=O)c2ccc([N+](=O)[O-])o2)c(=O)[nH]c(=O)n1Cc1ccccc1	?	-7%	12%	0%	-20%	.
Cc1cc2c3c(c1C)C1(C(=O)N3C(C)(C)CC2C)C(C#N)=C(N)Oc2cc(O)ccc21 (stereo not given)	-4%[12.7 µM]	.	-11%	-26%	?	-11%
Cc1ccc([N+](=O)[O-])cc1NC(=O)/C=C/C(=O)O	-9%[12.7 µM]	11%	27%	79µM*	-16%	-10%
CSCC[C@H](NC(=O)[C@H](CC(C)C)N(C)C(=O)[C@@H]1CCCN1C(=O)[C@H](Cc1ccccc1)NC(=O)[C@H](Cc1ccccc1)NC(=O)CCC(C)N)C(=O)O (stereo not given in full)	.	.	.	.	.	-20%
C=CCOc1ccc(/C(O)=C2\C(=O)C(=O)N(CCOC)C2c2cccnc2)cc1 (stereo not given)	-24%[12.7 µM]	-6%	11%	?	?	2%
CCNC(=O)c1cnc2c(-c3ccccc3)c(C)nn2c1C	7%[59 µM]	.	73%	-9%	-10%	.
C[n+]1cc[nH]c1SCC(=O)c1ccc(Cl)cc1	32µM*	-15%	13%	.	-17%	?
CCCCNCc1cccn1-c1ccccc1	?	-11%	?	71µM*	5µM*	-24%
Cc1ccc(OCc2n[nH]c(=S)n2Cc2ccccc2)cc1	?	-2%	20%	-20%	-28%	8%
CCOC(=O)c1cnc(N2CCN(c3ccc(OC)cc3)CC2)c2ccccc12	14µM*	.	1%[57 µM]	?	?	.
COc1ccc(CNC(=O)C2CCCN(S(=O)(=O)c3c(C)noc3/C=C/N(C)C)C2)cc1 (stereo not given)	-29%	.	34%	-13%	-33%	5%
O=C(NCCCn1ccnc1)C(Cc1ccccc1)N1C(=O)c2ccccc2C1=O (stereo not given)	-45%[12.7 µM]	-10%	21%	?	4%[57.1 µM]	56µM*
COc1ccccc1OCCn1c(=S)[nH]c2ccccc21	8.9µM*	-6%	1%	1%	?	-13%
CC1(C)CCC(C)(C)c2cc([S+](=O)([O-])N3CCN([S+](=O)([O-])c4c(F)cccc4F)CC3)ccc21	.	.	.	.	-22%	.
Cc1cccc(C)c1NC(=O)c1nc(S(=O)(=O)Cc2ccccc2)ncc1Cl	?	.	21%[57 µM]	-3%	-6%	?
